Results as given in the supplement of paper PMC8253809.

Tests used:
Assay in all cases: growth inhibition (% activity, log2 RLU normalised to DMSO / staurosporine); higher = more growth inhibition
Conditions in all cases: 33 µM
DIPGX29 = tested on: DIPGX29 (H3.3 K27M diffuse intrinsic pontine glioma line)
Method in brief: (§1)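 The growth-inhibition value comes from CellTiter-Glo luminescence, log2-transformed, normalised per plate to % activity between solvent and positive control wells, and taken as the median over replicates. Treatment of pHGG cell lines and H9-derived neural stem cells with approved drugs was at a single final concentration of about 33 μM, in triplicate, for 7 days at 37 °C, 5% CO2.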

DIPGX37 = tested on: DIPGX37 (H3.3 K27M diffuse intrinsic pontine glioma line)
Method in brief: as §1

DIPGX7 = tested on: DIPGX7 (H3.3 K27M diffuse intrinsic pontine glioma line)
Method in brief: as §1

DIPGX9 = tested on: DIPGX9 (diffuse intrinsic pontine glioma line)
Method in brief: as §1

HGGX39 = tested on: HGGX39 (paediatric high-grade glioma line)
Method in brief: as §1

HGGX6 = tested on: HGGX6 (H3.3 G34R paediatric high-grade glioma line)
Method in brief: as §1

HNSC = tested on: HNSC
Method in brief: as §1

SUDIPGIV = tested on: SUDIPGIV (diffuse intrinsic pontine glioma line)
Method in brief: as §1

SUDIPGVI = tested on: SUDIPGVI (diffuse intrinsic pontine glioma line)
Method in brief: as §1

SUDIPGXIII = tested on: SUDIPGXIII (diffuse intrinsic pontine glioma line)
Method in brief: as §1

| Structure (SMILES) | growth inhibition (DIPGX29) [%] | growth inhibition (DIPGX37) [%] | growth inhibition (DIPGX7) [%] | growth inhibition (DIPGX9) [%] | growth inhibition (HGGX39) [%] | growth inhibition (HGGX6) [%] | growth inhibition (HNSC) [%] | growth inhibition (SUDIPGIV) [%] | growth inhibition (SUDIPGVI) [%] | growth inhibition (SUDIPGXIII) [%] |
| --- | --- | --- | --- | --- | --- | --- | --- | --- | --- | --- |
| C[C@@H](NCCCc1cccc(C(F)(F)F)c1)c1cccc2ccccc12 | 8.61 | 3.26 | 6.24 | 5.87 | 5.43 | 18.9 | 49.7 | 4.23 | -0.119 | 0.33 |
| COc1ccc2c(c1OC)C(=O)O[C@@H]2[C@H]1c2c(cc3c(c2OC)OCO3)CCN1C | -0.0995 | 0.428 | -0.697 | -1.08 | 0.078 | 1.48 | -1.88 | -0.28 | -0.0763 | 1.03 |
| Cc1ncc(CO)c(CO)c1O | 0.532 | 1.29 | 0.82 | 0.826 | -0.552 | 2.21 | 1.1 | 0.59 | 0.153 | -0.917 |
| CCN(CC)C(=S)SSC(=S)N(CC)CC | 1.19 | 3.53 | 5.8 | 10.8 | 3.44 | 3.72 | 50 | -0.505 | 1.15 | 0.0312 |
| CCCc1cc(=O)[nH]c(=S)[nH]1 | -0.542 | 1.03 | -0.794 | 1.7 | -0.649 | -0.265 | -0.282 | -1.58 | 0.156 | 1.61 |
| CCC(=O)OCC(=O)[C@@]1(OC(=O)CC)[C@@H](C)C[C@H]2[C@@H]3CCC4=CC(=O)C=C[C@]4(C)[C@@]3(Cl)[C@@H](O)C[C@@]21C | 2.67 | -2.69 | 1.9 | 4.04 | 3.24 | 1.72 | 0.321 | -1.55 | -0.46 | 0.862 |
| COC(=O)C1=C(C)NC(C)=C(C(=O)OC)C1c1ccccc1[N+](=O)[O-] | -2.53 | -2.53 | 0.0754 | 3.5 | -0.258 | -0.288 | 8.49 | -2.66 | -7.47 | -0.486 |
| CC(NCCc1ccc(O)cc1)C(O)c1ccc(O)cc1 (stereo not given) | -0.577 | -0.38 | -0.502 | 1.19 | 1.54 | -0.151 | -0.0915 | -0.121 | 1.63 | -1.5 |
| CCCCCOC(=O)Nc1nc(=O)n([C@@H]2O[C@H](C)[C@@H](O)[C@H]2O)cc1F | -0.544 | 1.13 | 0.087 | 0.193 | 1.46 | 0.0555 | -0.694 | -0.463 | 0.998 | 1.54 |
| Cc1cccc(C)c1OCC(C)N (stereo not given) | -3.9 | -0.481 | -1.91 | -1.51 | -0.858 | -1.81 | -4.52 | -0.767 | -2.5 | 0.823 |
| Cc1cc(=O)n(-c2ccccc2)n1C | -0.731 | -0.447 | -1.9 | 0.213 | -0.272 | -0.826 | -1.87 | 0.134 | 0.115 | 0.666 |
| CCN(CC)CCOCCOC(=O)C(CC)(CC)c1ccccc1 | 7.78 | 4.64 | 14.3 | 2.65 | 9.22 | 10.7 | 6.61 | 2.41 | 4.8 | -0.0734 |
| O=S(=O)(O)c1cc(O)ccc1O | -4.18 | -4.39 | -0.642 | -3.41 | -5.27 | -3.97 | 13.9 | -3.95 | -12.4 | 1.53 |
| CN1CCC[C@H]1c1cccnc1 | 0.174 | 0.939 | -1.09 | -1.61 | 2.08 | 0.579 | -0.787 | -0.338 | -0.198 | 1.09 |
| c1cc(CN2CCCNCCNCCCNCC2)ccc1CN1CCCNCCNCCCNCC1 | 1.86 | 3.43 | 1.65 | 2.55 | 4.18 | 5.37 | 11.8 | 12.5 | 5.04 | 3.18 |
| Cc1onc(-c2ccccc2)c1C(=O)N[C@@H]1C(=O)N2[C@@H]1SC(C)(C)[C@@H]2C(=O)O | -1.74 | -1.12 | -1.18 | -0.122 | -0.815 | 0.0702 | -4.11 | 0.237 | 0.245 | -1.71 |
| CCCCN1CCCCC1C(=O)Nc1c(C)cccc1C (stereo not given) | -1.45 | -1.09 | -1.58 | 0.909 | 1.03 | 0.943 | -1.77 | -2.22 | -1.08 | 7.3 |
| C=CCNC(N)=S | -0.199 | 0.393 | -0.932 | -0.168 | 1.56 | 1.43 | -1.32 | -1.24 | -2.19 | -0.232 |
| CC(=O)/N=c1/sc(S(N)(=O)=O)nn1C | 1.46 | 2.45 | 2.3 | 1.1 | 4.29 | 1.67 | 5.67 | 0.751 | 1.6 | -14.4 |
| CC[C@H](C)C(=O)O[C@H]1C[C@H](O)C=C2C=C[C@H](C)[C@H](CC[C@@H](O)C[C@@H](O)CC(=O)O)[C@H]21 | 1.52 | -5.39 | 5.32 | 1.14 | 8.71 | 5.23 | 17.3 | 1.99 | -4.73 | 2.62 |
| CCCCC(=O)N(Cc1ccc(-c2ccccc2-c2nnn[nH]2)cc1)[C@H](C(=O)O)C(C)C | -2.21 | -1.28 | -0.538 | -0.058 | -2.05 | -0.244 | -3.37 | 4.24 | -0.599 | -8.43 |

| Structure (SMILES) | growth inhibition (DIPGX29) [%] | growth inhibition (DIPGX37) [%] | growth inhibition (DIPGX7) [%] | growth inhibition (DIPGX9) [%] | growth inhibition (HGGX39) [%] | growth inhibition (HGGX6) [%] | growth inhibition (HNSC) [%] | growth inhibition (SUDIPGIV) [%] | growth inhibition (SUDIPGVI) [%] | growth inhibition (SUDIPGXIII) [%] |
| --- | --- | --- | --- | --- | --- | --- | --- | --- | --- | --- |
| NC(=O)c1ncn([C@@H]2O[C@H](CO)[C@@H](O)[C@H]2O)c1O | 0.0608 | 0.272 | -0.185 | -0.234 | 1.1 | 0.705 | 1.34 | -0.809 | -1.05 | -0.893 |
| c1ccc2c(c1)CCCC2C1=NCCN1 (stereo not given) | 1.99 | 2.84 | 1.62 | 2.1 | 2.48 | 2.7 | 8.78 | 3.45 | 2.93 | 0.717 |
| CNC(=O)CN(CCN(CCN(CC(=O)[O-])CC(=O)NC)CC(=O)[O-])CC(=O)[O-].[Gd+3] | -2.04 | -0.306 | -1.48 | -2.31 | -1.74 | 1.15 | -6.04 | -1.08 | -1.67 | 0.753 |
| CC(=O)O[C@H]1C[C@@H]2CC[C@@H]3[C@H](CC[C@@]4(C)[C@H]3C[C@H]([N+]3(C)CCCCC3)[C@@H]4OC(C)=O)[C@@]2(C)C[C@@H]1N1CCCCC1 | 0.923 | -0.759 | 1.01 | 1.13 | 1.15 | -0.813 | 1.96 | -0.377 | 1.82 | -0.269 |
| CC(C)C[C@H](NC(=O)[C@H](CCc1ccccc1)NC(=O)CN1CCOCC1)C(=O)N[C@@H](Cc1ccccc1)C(=O)N[C@@H](CC(C)C)C(=O)[C@@]1(C)CO1 | 49.4 | 59.1 | 55.8 | 55 | 51.3 | 57.8 | 56.9 | 55 | 52 | 29.5 |
| CC(C)OC(=O)C(C(=O)OC(C)C)=C1SC=CS1 | 12.7 | 6.67 | 26.1 | 4.32 | 8.43 | 13.3 | 43.7 | 16.3 | -3.26 | 2.97 |
| CC(C)C(=O)Oc1ccc(CO)cc1[C@H](CCN(C(C)C)C(C)C)c1ccccc1 | 0.102 | -1.82 | 0.436 | 0.893 | 1.59 | -1.41 | 0.95 | -0.518 | 1.55 | 0.403 |
| C=C1CCC(O)CC1=CC=C1CCCC2(C)C1CCC2C(C)CCCC(C)(C)O (stereo not given) | -0.0142 | 2.58 | 3.34 | -0.221 | 3.14 | 0.603 | -1.74 | 3.43 | -3.1 | -0.781 |
| CNC(=O)c1cc(Oc2ccc(NC(=O)Nc3ccc(Cl)c(C(F)(F)F)c3)c(F)c2)ccn1 | 4.67 | 2.29 | 3.66 | 2.56 | 5.15 | 5.99 | 39.1 | 1.19 | 4.32 | 59.3 |
| O=C(O)c1cn(C2CC2)c2cc(N3CCNCC3)c(F)cc2c1=O | -1.96 | -2.35 | -2.23 | -1.26 | -1.56 | -1.82 | -1.04 | -1.7 | -2.88 | -1.57 |
| CC(C)NCC(O)COc1ccc(COCCOC(C)C)cc1 (stereo not given) | -3.23 | -0.456 | -0.461 | -0.782 | -1.74 | -3.85 | -7.27 | -3.11 | -2.42 | -1.46 |
| COC(=O)C1=C(C)NC(C)=C(C(=O)OC(C)C)C1c1cccc2nonc12 (stereo not given) | -2.46 | -3.83 | 1.18 | -3.89 | -6.2 | -4.5 | -4.73 | -4.11 | -12.6 | 3.66 |
| Nc1c(CC(=O)O)cccc1C(=O)c1ccccc1 | -1.69 | -2.54 | -0.79 | -0.667 | -0.264 | -1.13 | -2.43 | -5.49 | -5.35 | 1.21 |
| Cc1ccc(C(=O)c2ccc(CC(=O)O)n2C)cc1 | -0.189 | -0.055 | 0.146 | 0.57 | 0.449 | -0.641 | 2.18 | -4 | 1.82 | -0.302 |
| CCCCCN(C)CCC(O)(P(=O)(O)O)P(=O)(O)O | -3.97 | 2.62 | -1.48 | -0.821 | 0.759 | -3.74 | 5.06 | -4.22 | -0.622 | 0.0777 |
| CC(=O)OCC(=O)[C@@]12OC(C)(C)O[C@@H]1C[C@H]1[C@@H]3C[C@H](F)C4=CC(=O)C=C[C@]4(C)[C@@]3(F)[C@@H](O)C[C@@]12C | 0.7 | 2.1 | -1.12 | 3.42 | 2.3 | -0.607 | 5.54 | -2.88 | 0.11 | 2.76 |
| Cc1ccc(-n2[nH]c(C)c(N=Nc3cccc(-c4cccc(C(=O)O)c4)c3O)c2=O)cc1C | -2.95 | -1.98 | 0.213 | -1.59 | -1.34 | -2.27 | 13.7 | -2.64 | -2.5 | 1.95 |
| CN(C)CCC(c1ccc(Cl)cc1)c1ccccn1 (racemic) | 1.65 | 2.71 | 2.71 | 1.38 | 3.68 | 0.339 | 4.41 | 1.92 | 4.15 | -0.538 |
| O=c1cc[nH]c(=S)[nH]1 | 1.29 | 1.68 | 2.17 | 2.37 | 0.218 | -1.78 | 36.9 | 1.67 | -6.46 | 0.601 |
| CCC(C)(C)C(=O)O[C@H]1C[C@@H](C)C=C2C=C[C@H](C)[C@H](CC[C@@H]3C[C@@H](O)CC(=O)O3)[C@H]21 | 6.91 | -7.26 | 9.48 | 1.4 | 15.7 | 11.3 | 60.4 | 19 | -11.4 | 3.91 |
| CN1CCN(c2cc3c(cc2F)c(=O)c(C(=O)O)cn3-c2ccc(F)cc2)CC1 | 0.274 | 1.39 | 0.237 | 1.68 | 1.58 | -0.335 | 4.83 | 0.444 | 1.63 | 0.0917 |
